From PubChem BioAssay AID1159580 (chemical genetic matrix, 2015)
“And” between values parts separate entries of the source, which are not always exact repeats. Identical values can stand only once. The campaign covered roughly 5,500 compounds. About 2,000 (36%) were called active. Another 18% or so got no clear call; they are omitted. No stated cut-off is given here; in the data, active means normalized growth mostly below about 0.91 (no sharp cut-off); inconclusive means no clear call, values can overlap the other calls; inactive means mostly above about 0.92. The list shows a part of the results.

Assay: chemical genetic growth profiling, strain panel (AID 1159580);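 further: tested at 20 µM; growth read once vehicle control cultures reached saturation at 30 °C; 1 = growth at the plate median or of vehicle wells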
Conditions: S. cerevisiae deletion strains, growth OD

Measured: normalized growth

COc1ccc2c(c1)O[C@H]1c3ccc(OC)cc3OC[C@@H]21
inactive: locus YAL021C, strain ccr4, stronger effect = lower value 1.03 | locus YAL026C, strain drs2, stronger effect = lower value 1.02 | locus YAL030W, strain snc1, stronger effect = lower value 1.02 | locus YBL061C, strain skt5, stronger effect = lower value 1.02 | locus YBR009C, strain hhf1, stronger effect = lower value 1 | locus YBR021W, strain FUR4, stronger effect = lower value 0.961 | locus YBR023C, strain chs3, stronger effect = lower value 1.02 | locus YBR171W, strain sec66, stronger effect = lower value 1.03 | locus YBR229C, strain ROT2, stronger effect = lower value 0.975 | locus YBR231C, strain swc5, stronger effect = lower value 1.01 | locus YBR279W, strain paf1, stronger effect = lower value 1.02 | locus YCL011C, strain gbp2, stronger effect = lower value 1.02 | locus YCL016C, strain dcc1, stronger effect = lower value 1.03 | locus YCL029C, strain bik1, stronger effect = lower value 0.99 | locus YCL069W, strain vba3, stronger effect = lower value 1.03 | locus YCR088W, strain abp1, stronger effect = lower value 1.02 | locus YDL005C, strain med2, stronger effect = lower value 1.02 | locus YDL035C, strain GPR1, stronger effect = lower value 0.945 | locus YDL040C, strain nat1, stronger effect = lower value 1.01 | locus YDL074C, strain BRE1, stronger effect = lower value 0.911 | locus YDL101C, strain DUN1, stronger effect = lower value 0.984 | locus YDL185W, strain tfp1, stronger effect = lower value 0.98 | locus YDR001C, strain nth1, stronger effect = lower value 1.01 | locus YDR069C, strain doa4, stronger effect = lower value 1.01 | locus YDR137W, strain rgp1, stronger effect = lower value 1.06 | locus YDR150W, strain NUM1, stronger effect = lower value 0.986 | locus YDR159W, strain sac3, stronger effect = lower value 1.05 | locus YDR162C, strain NBP2, stronger effect = lower value 0.937 | locus YDR195W, strain ref2 0.976 | locus YDR297W, strain sur2, stronger effect = lower value 1.03 | locus YDR334W, strain swr1, stronger effect = lower value 1.02 | locus YDR335W, strain msn5, stronger effect = lower value 1.03 | locus YDR388W, stronger effect = lower value 0.956 | locus YDR392W, strain spt3, stronger effect = lower value 1.03 | locus YEL003W, strain gim4, stronger effect = lower value 1.02 | locus YEL037C, strain rad23, stronger effect = lower value 1.02 | locus YEL061C, strain CIN8 (second series), stronger effect = lower value 1.02 | locus YEL061C, strain CIN8, stronger effect = lower value 0.985 | locus YER015W, strain faa2, stronger effect = lower value 1.03 | locus YER016W, strain bim1, stronger effect = lower value 1.02 | locus YER110C, stronger effect = lower value 0.924 | locus YER111C, strain swi4, stronger effect = lower value 1.02 | locus YER155C, strain BEM2 (second series), stronger effect = lower value 1.04 | locus YER167W, strain BCK2, stronger effect = lower value 0.989 | locus YFR010W, strain ubp6, stronger effect = lower value 1.01 | locus YGL167C, strain pmr1, stronger effect = lower value 1.02 | locus YGL173C, strain kem1, stronger effect = lower value 1.02 | locus YGL227W, strain vid30, stronger effect = lower value 1.02 | locus YGL240W, strain doc1, stronger effect = lower value 1.03 | locus YGL253W, strain hxk2, stronger effect = lower value 1.02 | locus YGR078C, strain PAC10, stronger effect = lower value 0.928 | locus YHR013C, strain ard1, stronger effect = lower value 1.05 | locus YHR027C, strain rpn1, stronger effect = lower value 1.02 | locus YHR030C, strain SLT2, stronger effect = lower value 0.977 | locus YHR079C, strain IRE1 (second series), stronger effect = lower value 0.95 | locus YHR079C, strain IRE1, stronger effect = lower value 0.964 | locus YHR094C, strain hxt1, stronger effect = lower value 0.968 | locus YHR129C, strain ARP1, stronger effect = lower value 1 | locus YHR142W, strain chs7, stronger effect = lower value 1.02 | locus YHR200W, strain rpn10, stronger effect = lower value 0.944 | locus YIL066C, strain RNR3, stronger effect = lower value 0.977 | locus YIL073C, strain SPO22, stronger effect = lower value 0.961 | locus YIL125W, strain kgd1, stronger effect = lower value 0.973 | locus YJL092W, strain hpr5, stronger effect = lower value 1.02 | locus YJL095W, strain BCK1 (second series), stronger effect = lower value 1.01 | locus YJL115W, strain asf1, stronger effect = lower value 1.03 | locus YJL129C, strain trk1, stronger effect = lower value 1.05 | locus YJL134W, strain LCB3, stronger effect = lower value 0.992 | locus YJL154C, strain vps35, stronger effect = lower value 1.02 | locus YJL164C, strain tpk1, stronger effect = lower value 1.02 | locus YJL166W, strain qcr8, stronger effect = lower value 1.02 | locus YJL168C, strain set2, stronger effect = lower value 0.955 | locus YJL187C, strain SWE1 (second series), stronger effect = lower value 0.96 | locus YJL187C, strain SWE1, stronger effect = lower value 1.02 | locus YJR066W, strain TOR1, stronger effect = lower value 0.927
active: locus YDL192W, strain arf1, stronger effect = lower value 0.897 | locus YDR101C, strain arx1, stronger effect = lower value 0.911 | locus YDR318W, strain mcm21, stronger effect = lower value 0.87 | locus YDR502C, strain sam2, stronger effect = lower value 0.876 | locus YGL078C, strain dbp3, stronger effect = lower value 0.897 | locus YGL086W, strain mad1, stronger effect = lower value 0.882 | locus YGL248W, strain PDE1, stronger effect = lower value 0.863 | locus YGR135W, strain pre9, stronger effect = lower value 0.84 | locus YGR252W, strain gcn5, stronger effect = lower value 0.669 | locus YIR030C, strain dcg1, stronger effect = lower value 0.927
0.684 (active) and 0.982 (inactive): locus YJL095W, strain BCK1, stronger effect = lower value
